In paper PMC4336329 (PLoS ONE, 2015):
In all, about 310,000 compounds went through this assay and about 14,000 (4.5%) showed an effect of 50% or more. The effect is printed as a negative number. For the sample, strong results were picked, then their nearest neighbours and some compounds at random.

biological target: human ether-à-go-go-related gene (hERG) potassium channel (human, UniProt Q12809); test: primary screen, population patch clamp on CHO cells stably expressing hERG; higher = less effect of the substance
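Further: peak tail current of the secondary pulse compared with the same well before compound.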

Chain of human ether-à-go-go-related gene (hERG) potassium channel (Q12809 whole entry, looked up): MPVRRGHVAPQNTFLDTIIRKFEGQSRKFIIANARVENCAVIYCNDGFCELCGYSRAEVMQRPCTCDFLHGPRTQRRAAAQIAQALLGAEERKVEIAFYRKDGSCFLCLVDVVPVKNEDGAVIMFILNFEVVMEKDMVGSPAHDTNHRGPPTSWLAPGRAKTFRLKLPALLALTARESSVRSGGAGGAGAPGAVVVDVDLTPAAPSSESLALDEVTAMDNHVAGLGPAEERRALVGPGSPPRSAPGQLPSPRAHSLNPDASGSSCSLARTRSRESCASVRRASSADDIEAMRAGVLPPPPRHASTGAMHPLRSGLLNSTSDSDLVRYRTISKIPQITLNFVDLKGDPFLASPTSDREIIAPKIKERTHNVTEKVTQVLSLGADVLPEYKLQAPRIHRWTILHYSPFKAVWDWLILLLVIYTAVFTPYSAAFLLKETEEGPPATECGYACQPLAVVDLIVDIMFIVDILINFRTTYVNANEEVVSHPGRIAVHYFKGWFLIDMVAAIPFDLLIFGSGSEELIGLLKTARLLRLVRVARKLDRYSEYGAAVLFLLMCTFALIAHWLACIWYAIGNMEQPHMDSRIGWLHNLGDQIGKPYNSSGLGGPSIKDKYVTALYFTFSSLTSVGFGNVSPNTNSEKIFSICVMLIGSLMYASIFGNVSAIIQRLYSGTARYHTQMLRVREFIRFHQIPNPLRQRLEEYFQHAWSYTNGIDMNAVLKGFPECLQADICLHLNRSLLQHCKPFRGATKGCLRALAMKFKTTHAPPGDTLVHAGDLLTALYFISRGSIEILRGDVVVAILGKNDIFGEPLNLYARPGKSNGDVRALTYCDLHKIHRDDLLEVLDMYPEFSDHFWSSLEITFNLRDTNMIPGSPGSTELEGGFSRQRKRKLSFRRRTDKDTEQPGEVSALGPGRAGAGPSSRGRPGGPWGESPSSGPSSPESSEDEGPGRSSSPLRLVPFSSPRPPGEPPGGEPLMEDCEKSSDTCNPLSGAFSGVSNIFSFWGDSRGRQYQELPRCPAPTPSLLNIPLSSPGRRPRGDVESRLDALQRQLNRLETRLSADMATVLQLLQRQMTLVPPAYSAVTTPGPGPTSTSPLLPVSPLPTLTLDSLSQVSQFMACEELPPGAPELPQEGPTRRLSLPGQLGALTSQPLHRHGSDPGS

Row | SMILES | hERG current change (%, negative = inhibition) at 10uM [%]
1 | CN(C)CCN(C(=O)c1ccc(N2C(=O)CCC2=O)cc1)c1nc2cc3c(cc2s1)OCO3.Cl | 0.227
2 | O=C(CSc1nc(=O)n(CCCN2CCOCC2)c2c1CCC2)Nc1ccc(F)cc1 | -39.5
3 | O=C(O)C(=O)O.O=C(c1ccccc1)c1ccc(OCCOCCN2CCN(Cc3ccccc3)CC2)cc1 | -78.9
4 | Cc1ccc2[nH]c(=O)c(CN(CCCN3CCOCC3)C(=O)Nc3cccc(Cl)c3)cc2c1 | -32.4
5 | N#Cc1ccsc1NC(=O)CN1CCCCCC1 | -3.42
6 | CCOC(=O)c1cc2c(=O)n3ccccc3nc2n(CC2CCCO2)c1=NC(=O)/C=C/c1ccccc1 (centres unmarked) | -35.7
7 | O=C(Cn1ncn2c(cc3ccccc32)c1=O)NCCC1=CCCCC1 | 7.76
8 | CC1(C)Cc2c(sc3nc4n(-c5ccccc5)c(=O)c(CCC(=O)O)nn4c(=O)c23)CO1 | 12.9
9 | O=C1C=C(c2ccc(-c3ccccc3)cc2)C[C@@H](c2ccc(Cl)cc2)C1 | 21.8
10 | CCOC(=O)c1ccc(NC(=O)CSc2nnc(-c3cccs3)n2CC)cc1 | 5.69
11 | CC(=O)N1CCCN(Cc2cn(-c3cc(C)ccc3C)nc2-c2ccccc2)CC1 | -30.3
12 | O=C(c1ccccc1)c1ccc(OCC(O)CNC2CCCc3ccccc32)cc1 (centres unmarked) | -31.7
13 | Cn1nccc1C(=O)NC1CCCc2c1cnn2-c1cc(F)cc(F)c1 (centres unmarked) | -45.2
14 | Cc1ccc(-c2cc(C(=O)N3CCN(C4CCS(=O)(=O)C4)CC3)c3ccccc3n2)cc1 (centres unmarked) | -60.7
15 | COCCCNC(=O)/C=C/c1ccc(OCc2c(F)cccc2Cl)cc1 | -1.25
16 | CCc1nnc(NC(=O)CSc2nnc(-c3ccoc3C)n2-c2ccccc2)s1 | -3.54
17 | CC1CCN(CC(=O)Nc2nccs2)CC1 | 13.6
18 | Cc1c(CC(=O)NCCCC(=O)O)c(=O)oc2cc3c(cc12)CCC(C)(C)O3 | -64.5
19 | CC(=O)Nc1ccc(NC(=O)Nc2ccccc2)cc1 | 10.5
20 | CN(C)CCCNc1ncnc2scc(-c3ccccc3)c12.O=C(O)C(=O)O | -27.9
21 | O=[N+]([O-])c1cccc(S(=O)(=O)[N-]c2nc3ccccc3nc2-n2cc[n+](Cc3ccccc3)c2)c1 | -5.11
22 | O=C(COc1ccc(S(=O)(=O)N2CCOCC2)cc1)Nc1cccc([N+](=O)[O-])c1 | -39
23 | Cc1ccsc1C(=O)C1CCCN(Cc2ccc(-n3cccn3)cc2)C1 (centres unmarked) | -67.7
24 | O=C(O)c1ccc(N(c2ccccc2)c2ccccc2)cc1 | 2.69
25 | Cc1ccc2c(c1)N(C(=O)CCC(=O)NCc1ccccn1)CC(C)O2 (centres unmarked) | -7.23
26 | CC1CCCN(C(=O)c2ccccc2OC2CCN(S(C)(=O)=O)CC2)C1 (centres unmarked) | 11.1
27 | O=C(NCCCn1ccnc1)c1cc(S(=O)(=O)N2CCOCC2)ccc1F | 26.8

Row | SMILES | hERG current change (%, negative = inhibition) at 10uM [%]
28 | COc1cccc(N2CCN(CC(=O)Nc3ccc(-n4cnnn4)cc3)CC2)c1 | 7.28
29 | CCN1CCN(C(=O)/C=C/c2ccc(F)cc2)CC1 | -43.2
30 | CC(C)(C)c1ccc(C(=O)N/C(=C\c2cccs2)C(=O)N2CCOCC2)cc1 | -7.22
31 | COc1cc(/C=C/C(=O)Nc2ccc(C)cc2)cc(OC)c1OC | -2.49
32 | Cc1ccc(N(C(=O)c2cc3ccccc3oc2=O)C2C=CS(=O)(=O)C2)cc1 (centres unmarked) | -6.15
33 | O=C(NCC(=O)N1CCN(c2ccc(C(F)(F)F)cn2)CC1)c1ccc(Br)o1 | -71.8
34 | CCCn1nc2cc(C(=O)NC3CCCc4ccccc43)ccc2c1OCC (centres unmarked) | -8.93
35 | O=C(NCCc1c[nH]c2ccccc12)C1CCN(Cc2ccc(Br)cc2)CC1 | -54
36 | Clc1ccc(CNc2ncccn2)cc1 | 13.5
37 | O=C(COc1ccc2ccc(=O)oc2c1)N1CCN(C(=O)C2COc3ccccc3O2)CC1 (centres unmarked) | -46.2
38 | CCOC(=O)[C@H]1[C@H]2COc3cc(OC)ccc3[C@@H]2N2C(=O)CN(Cc3ccc(OC)cc3)C(=O)[C@@]12C | -1.96
39 | COC(=O)c1ccc(CN2CCC(CO)(Cc3ccc(OC)cc3)CC2)cc1 | -66.1
40 | CCN1CCN(CC(=O)NC2CCCCC2)C(=O)C1=O | 1.65
41 | C=CCn1c(SCc2cc(=O)n3ccsc3n2)nc2scc(C3CC3)c2c1=O | -9.75
42 | Cc1ccc(-c2nnc3c4ccccc4c(C)nn23)cc1S(=O)(=O)N1CCN(CCO)CC1 | -32.9
43 | O=C(Nc1ccc(N2CCCCCC2)cc1)c1ccc[nH]1 | -15.6
44 | Cc1c([C@@H]2C[C@H]3CN(Cc4cccc(Cl)c4)C(=O)[C@]34CCCN24)cnn1C | -45.5
45 | CCN(CC)S(=O)(=O)c1ccc(C(=O)NCCCN=C2NS(=O)(=O)c3ccccc32)cc1 | -5.24
46 | O=c1c(Cc2ccccc2)c(O)ccn1C1CCCCCCC1 | 10.1
47 | CC(=O)Nc1ccc(Oc2cc(NC(C)=O)cc([N+](=O)[O-])c2)cc1 | 6.36
48 | CCOc1ccc2oc(-c3ccccc3)c(C(=O)N3CCN(C)CC3)c2c1 | -9.67
49 | O=C(CSc1nnc(-c2cccnc2)n1-c1ccccc1)Nc1ccccc1 | -76.3
50 | O=C(CN1CC=C(c2ccccc2)CC1)Nc1c(Cl)cccc1Cl | 4.21
51 | C[C@H](NS(=O)(=O)c1ccc(Cl)c(Cl)c1)C(=O)OCc1cc(=O)n2cc(Br)ccc2n1 | -63.4
52 | Cc1cc(C)nc(NC(=O)CCC2CCCC2)c1 | -4.11
53 | CCn1cc(C(=O)NCCCN(CC(C)C)CC(C)C)c(=O)c2cc(S(=O)(=O)N(C)C3CCCCC3)ccc21 | -69.6
54 | C=CCn1c(SCc2ccccc2)nc2c1c(=O)[nH]c(=O)n2C | -21.6

Row | SMILES | hERG current change (%, negative = inhibition) at 10uM [%]
55 | O=c1c(-c2ccccc2)[n+]([O-])c2ccccc2n1O | -9.6
56 | O=[N+]([O-])c1ccc(-n2cnc3ccccc32)c([N+](=O)[O-])c1 | -57.8
57 | COCCn1c(-c2ccc(OC(F)(F)C(F)C(F)(F)F)cc2)nc2c1c(=O)[nH]c(=O)n2CC(C)C (centres unmarked) | -19.5
58 | O=C1Oc2ccccc2C(=O)/C1=C/N1CCN(c2ccccc2F)CC1 | -0.353
59 | CCCCCCCCCCOC(=O)Cn1c(COc2ccc(C)cc2)[n+](C)c2ccccc21.[Cl-] | -74.9
60 | N#C/C(=C\c1ccc(C#N)cc1)C(=O)N1CCCC1 | 7.75
61 | CCN(Cc1cc2ccccc2[nH]c1=O)C(=O)c1cccc([N+](=O)[O-])c1 | -21.8
62 | COc1ccc(/C=N/NC(=O)c2ccncc2)cc1CN1CCCc2ccccc21 | -26.1
63 | O=C(OCc1nc2ccsc2c(=O)[nH]1)c1ccccc1 | 0.869
64 | C=CCCCCCCCCC(=O)N1CCN(c2cc3c(cc2F)c(=O)c(C(=O)O)cn3CC)CC1 | 5.07
65 | O=C(Nc1ccccc1)Nc1cc(S(=O)(=O)N2CCOCC2)ccc1N1CCCC1 | -71
66 | CC(C)CCN(CCC(C)C)CC(O)Cn1c2ccccc2c(=O)c2ccccc21 (centres unmarked) | -22
67 | Cc1oc(S(=O)(=O)N2CCCCC2)cc1NC(=O)Nc1ccc(F)cc1 | 3.43
68 | CCOC(=O)c1cnc2c(Cl)cccc2c1NCCCN1CCOCC1 | -44.7
69 | COc1ccc(/C=C/CN2CCC(Oc3ccc(C(=O)N4CCCCC4)cc3)CC2)cc1 | -53.6
70 | Cc1nc(-c2nc(-c3c(C(=O)NNC(=O)c4ccc(Cl)cc4)noc3C)cs2)cs1 | -35.1
71 | CCc1ccc2[nH]c(=O)c(CN(CCCN3CCOCC3)C(=O)Nc3cccc(Cl)c3)cc2c1 | -54.1
72 | COc1ccccc1C(=O)Nc1cc(Cl)ccc1-n1cncn1 | 0.114
73 | CCOC(=O)CNC(=O)CSc1nnc(Cn2cnc3ccccc32)n1C | -0.389
74 | Cc1cccc(C)c1NC(=O)CNC(=O)CN1C(=O)NC2(CCc3ccccc32)C1=O (centres unmarked) | 1.69
75 | Fc1ccc(-c2cc(C(F)(F)F)nc(N3CCCCC3)n2)cc1 | 19.5
76 | Brc1ccccc1CN1CCN(Cc2c[nH]c3ccccc23)CC1.O=C(O)C(=O)O | -20.1
77 | COc1ccc(-c2cc(=O)n(-c3nc4ccccc4[nH]3)[nH]2)cc1 | -53.1
78 | CC1CCN(C(=O)c2nc[nH]c2C(=O)OCCNC(=O)OC(C)(C)C)CC1 | 4.23
79 | CCOc1cc(/C=C2\COc3ccccc3C2=O)ccc1OCC(=O)N(C)C | -10.3
80 | Cc1ccccc1NC(=O)Cc1nc(-c2ccc3ccccc3c2)cs1 | 6.09
